The panel holds about 83,000 compounds, 20% with a hit somewhere; the sample as a whole holds those more often.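 Activity criterion: percent growth below 10, measured after cells in 96-well plates were exposed to a single compound concentration for 48 hours.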 Unmarked numbers belong to inactive results. Calls of active or inactive are those of the source.
Legend:
Assay in all cases: NCI-60 one-dose screen, 48 h (100 = growth as untreated, 0 = no growth, -100 = all killed)
Conditions in all cases: 10 µM unless noted
EKVX NSCLC = tested on: EKVX NSCLC
SN12C renal = tested on: SN12C renal
UO-31 renal = tested on: UO-31 renal
TK-10 renal = tested on: TK-10 renal
ACHN renal = tested on: ACHN renal
CAKI-1 renal = tested on: CAKI-1 renal
CCRF-CEM leukemia = tested on: CCRF-CEM leukemia
MOLT-4 leukemia = tested on: MOLT-4 leukemia
SR leukemia = tested on: SR leukemia
A498 renal = tested on: A498 renal

Row | SMILES | growth (EKVX NSCLC) | growth (SN12C renal) | growth (UO-31 renal) | growth (TK-10 renal) | growth (ACHN renal) | growth (CAKI-1 renal) | growth (CCRF-CEM leukemia) | growth (MOLT-4 leukemia) | growth (SR leukemia) | growth (A498 renal)
1 | Nc1nc2c(ncn2[C@@H]2O[C@H](CS)[C@@H](O)[C@H]2O)c(=O)[nH]1 | 95.8% | 97.2% | 93% | 96.3% | 99.8% | 94.5% | 100% | 99% | 101% | –
2 | CCCN1C(=O)N(CCC)C2C1NN=c1s/c(=C3\C(=O)N(C(C)C)c4ccccc43)c(=O)n12 (stereo not drawn) | 51% | 65.9% | 30.9% | 78.9% | 23.4% | 31.7% | 45.8% | 46.3% | – | –
3 | COc1ccc2occ(C3=C(c4c[nH]c5ccccc45)C(=O)NC3=O)c2c1 | 49.4% | 38.4% | 40.4% | 81.5% | 70.2% | 36.6% | 51.9% | 30.2% | 29.4% | –
4 | N#CC(C#N)=Cc1c(-c2ccccc2)[nH]c2ccccc12 | 66% | 44.3% | 38.9% | 67.6% | 65.5% | 38.6% | – | 26.9% | 32.2% | -3.79% (active)
5 | O=c1oc2ccc(Cl)cc2c(=O)n1-c1ccc(F)cc1F | 36.2% | 4.19% (active) | -1.33% (active) | 21% | 4.18% (active) | -14% (active) | 13.7% | 9.73% (active) | – | –
6 | COc1cc(C2C(C#N)=C(N)OC3=C2C(=O)c2ccccc2C3=O)cc(OC)c1OC (stereo not drawn) | 52.4% | 39.2% | 41.2% | 63.9% | 37.3% | 40.9% | 55.6% | 87.1% | 31.6% | -0.0439% (active)
7 | O=C(c1nc2ccccc2[nH]1)C1C(c2ccc([N+](=O)[O-])cc2)C2CC3CCCCC3N2[C@@]12C(=O)Nc1cc(Cl)ccc12 (stereo partly drawn) | 16.6% | 34.1% | 13.1% | 36.7% | 18.4% | 41.5% | 24.2% | 8.23% (active) | 19.6% | –
8 | CCN1CCN(C(=S)SCC(=O)Nc2nc3ccc(C)cc3s2)CC1 | 122% | 99.1% | 60.6% | 111% | 103% | 87.2% | – | 111% | 103% | 126%
9 | COC(=O)c1c2c(c(C)[n+]([O-])c1C)C(=O)C=C(NCc1ccc(F)c(F)c1)C2=O | -82.1% (active) | -93.7% (active) | -71.5% (active) | 3.98% (active) | -78.2% (active) | -10.6% (active) | 5.3% (active) | -26.5% (active) | – | –
10 | O=C(c1nc2ccccc2[nH]1)C1C(c2cccc([N+](=O)[O-])c2)C2CC3CCCCC3N2[C@@]12C(=O)Nc1cc(Cl)ccc12 (stereo partly drawn) | 31.3% | 33.2% | -19.5% (active) | 46.9% | 21.2% | 12.2% | 25.5% | 8.76% (active) | 6.09% (active) | -1.86% (active)
11 | COc1cccc(/C(C#N)=C/c2nc3c(N4CCOCC4)nc(Cl)nc3n2C)c1 | -77.3% (active) | 12.8% | -95.9% (active) | -65.6% (active) | -98% (active) | -92.1% (active) | 2.67% (active) | -19.4% (active) | 5.6% (active) | -2.48% (active)
12 | N[C@@H](CC/[N+]([O-])=N/O)C(=O)O | 89.3% | 101% | 94.9% | 104% | 105% | 97.6% | 105% | 104% | 126% | –
13 | COC(=O)/C(=C\c1c(C)[nH]c2ccccc12)S(=O)(=O)c1ccccc1 | 61.3% | 39.7% | 23.8% | 46.8% | 49.1% | 27% | – | 15.5% | 27.2% | -3.18% (active)
14 | CCN1C(=O)N(c2ccccc2)C2Nn3c(s/c(=C4\C(=O)N(C(C)C)c5ccccc54)c3=O)=NC21 (stereo not drawn) | 97.8% | 102% | 79.9% | 122% | 108% | 86.9% | 103% | 107% | 108% | –
15 | Clc1ccc(Nc2scc3[n+]2CCC3)cc1 | 60.3% | 98.2% | 81.3% | 111% | 104% | 84.8% | 95.8% | 94.6% | 113% | –
16 | CC(C)Cn1c2c(c(=S)[nH]c1=O)CCC2 | 102% | 97.6% | 86% | 102% | 103% | 89.1% | 99.3% | 108% | – | –
17 | O=C(N=Nc1c(O)[nH]c2ccccc12)c1oc2ccccc2c1CN1CCN(c2ccccc2)CC1 | 4.35% (active) | 11.5% | -52.2% (active) | -45.1% (active) | -85.2% (active) | 32.9% | 19.7% | 30.7% | 1.67% (active) | –
18 | COc1ccc(C2C3=C(COC3=O)N(CCO)c3cc4c(cc32)CCC4)cc1OC (stereo not drawn) | 23.3% | 38.8% | 42% | 14.1% | 47.6% | 8.75% (active) | 18.6% | 24% | 25% | 29%
19 | CS(=O)(=O)Nc1ccc(C(=O)NC(C(=O)NO)c2ccc(-c3cccc(F)c3)cc2)cc1 (stereo not drawn) | 97.4% | 75.3% | 19.3% | 30.3% | 58.7% | 49.9% | 95.1% | 103% | 78.8% | 95.6%
20 | COc1cc2c(cc1OC)C(=O)C(CC1CCN(C(=O)Nc3ccc(C)cc3)CC1)C2 (stereo not drawn) | 90.9% | 92.5% | 60.4% | 116% | 93.6% | 83.7% | 97.8% | 102% | 112% | –
21 | O=C(CCc1nnc2sc(-c3ccc(Cl)cc3Cl)nn12)c1nc2ncccc2[nH]1 | -26.2% (active) | -7.29% (active) | -82% (active) | -31.6% (active) | -48% (active) | -15.7% (active) | 6.98% (active) | 5.44% (active) | – | –

Row | SMILES | growth (EKVX NSCLC) | growth (SN12C renal) | growth (UO-31 renal) | growth (TK-10 renal) | growth (ACHN renal) | growth (CAKI-1 renal) | growth (CCRF-CEM leukemia) | growth (MOLT-4 leukemia) | growth (SR leukemia) | growth (A498 renal)
22 | O=C1/C=C/[C@@H](O)[C@@H]2C[C@@H](O)C[C@H]2/C=C/CCCCO1 | 20.6% | 45.3% | 8.64% (active) | 32.1% | 17.9% | 18.4% | – | 5.39% (active) | 14.4% | -25.5% (active)
23 | COc1cccc(C(=O)Cn2cc(/C=C(\C#N)S(=O)(=O)c3ccccc3)c3ccccc32)c1 | 114% | 83.7% | 70.4% | 106% | 111% | 118% | – | 103% | 99.4% | -75.9% (active)
24 | CCN(CC)CCNC(=O)C(Cl)=C1C(Cl)=C(Cl)C(Cl)=C1Cl | 87.8% | 47.8% | 43.6% | 59.4% | 48.6% | 6.11% (active) | – | 15% | 34.8% | 71.8%
25 | Cc1ccc2c(n1)C(=O)C(Oc1ccc(Br)cc1)=CC2=O | 104% | 93.5% | 84.3% | 103% | 7.34% (active) | 97.5% | 62% | 87.9% | 92.1% | –
26 | COc1ccccc1C1=C(Br)C(=O)c2nc(C)ccc2C1=O | 99.5% | 92.4% | 77.2% | 101% | 19.9% | 98.4% | 92% | 117% | 105% | –
27 | CC1=NCC2NC(=O)NC(C)=C12 (stereo not drawn) | 100% | 99.2% | 83.6% | 95.9% | 109% | 92.8% | 99.7% | 107% | 104% | –
28 | O=c1oc2ccc(Cl)cc2c(=O)n1-c1ccc(I)cc1F | 11.4% | -1.14% (active) | 7.35% (active) | 11% | 4.07% (active) | -16.3% (active) | 7.15% (active) | -28.6% (active) | – | –
29 | COc1ccc(OC)c(NC(=O)/C(C#N)=C/c2ccco2)c1 | 94% | 101% | 67.8% | 114% | 93.6% | 90.4% | – | 78.7% | 74.3% | 101%
30 | CCCN1CCN(c2ccc3nc(-c4ccc5nc(-c6cc(OC)ccc6OC)[nH]c5c4)[nH]c3c2)CC1 | 96.7% | 99.2% | 85.7% | 118% | 106% | 106% | 3.98% (active) | 77% | -25.6% (active) | –
31 | c1ccc2c(c1)oc1cc3sccc3nc12 | 101% | 93% | 66.6% | 135% | 99.5% | 78% | 100% | 97.7% | 96.5% | –
32 | COC(=O)c1c2c(c(C)[n+]([O-])c1C)C(=O)C(NCc1ccc(F)c(F)c1)=CC2=O | 13% | 1.1% (active) | 58.8% | 85.5% | 22.1% | 43% | 21.5% | 8.41% (active) | 20.4% | –
33 | CCCCN1CCN(c2ccc3nc(-c4ccc5nc(-c6ccc(OCC)cc6)[nH]c5c4)[nH]c3c2)CC1 | 92.9% | 76.9% | 100% | 86.8% | 63.9% | 51.2% | 20.5% | 56.9% | -1.98% (active) | –
34 | CCCSC1=NC2C(N(CC)C(=O)N2CC)N1/N=C/C=C/c1ccccc1[N+](=O)[O-] (stereo not drawn) | 53.6% | 40.6% | 44% | 85.1% | 41.5% | 44.1% | 16% | 18.6% | – | –
35 | COC(=O)/C(CCC=C(C)C)=C1\[C@@H](OC(C)=O)C[C@@]2(C)[C@H]1CC(=O)[C@H]1[C@@]3(C)CC[C@H](NCc4ccccc4)[C@@H](C)[C@@H]3CC[C@@]12C | 87.9% | 87% | 69.9% | 111% | 99.3% | 86.8% | 76.4% | 61.7% | 1.93% (active) | 91.9%
36 | COc1ccc2[nH]c(O)c(N=NC(=O)c3oc4ccccc4c3C)c2c1 | 37.3% | 34.9% | -55.3% (active) | -64% (active) | – | -51.7% (active) | 57.1% | 50.9% | 43.5% | –
37 | S=C1NC2(c3ccccc3)CCC(=S)N2c2ccccc21 (stereo not drawn) | 100% | 96.8% | – | 124% | 108% | 78.7% | 101% | 97.5% | 92.9% | –
38 | Cc1ccc(NCCNCC(O)CO)c2c(=O)c3ccccc3sc12 (stereo not drawn) | 43.3% | 19.7% | -24% (active) | – | -46.3% (active) | 39.2% | 22.2% | 9.37% (active) | -9.74% (active) | 43.2%
39 | Cn1cc(-c2ccc3ncc(-c4ccc(CC(=O)Nc5cc(C(C)(C)C)no5)cc4)nc3c2)cn1 | 50% | 26.8% | – | 50.8% | 15.2% | 16.6% | 50.6% | 30.7% | 16% | 17.9%
40 | C1CCN(c2nc(N3CCCCC3)nc(N3CCOCC3)n2)CC1 | 85.4% | 96.5% | – | 92.1% | 116% | 85.6% | 92.6% | 81.5% | – | 109%
41 | CCN1C(=O)N(CC)C2Nn3c(s/c(=C\c4ccccc4F)c3=O)=NC21 (stereo not drawn) | 38.4% | 53.5% | – | 87.2% | 50.8% | 48.1% | 34.1% | 44% | 24.5% | –
42 | CCCCOCc1cc(CN2CCN(C)CC2)c(O)c2ncccc12 | 38.4% | 62% | 21.3% | – | 27.9% | 19.5% | 31.8% | 60.6% | 35.9% | 70.1%
